# Sampled rows, rich in hits. Any-hit rate of the full collection: about 6.1%.
# D1 PAM = Potentiators of Human D1 Dopamine Receptor: qHTS. HEK293 TREx D1 cells, calcium flux, dopamine EC20 potentiation. 360,000 compounds, 0.036% hits. potentiation, % at 10 µM. D(1A) dopamine receptor (Homo sapiens), P21728; in the data active means potentiation above about 30%
# Target sequence (P21728 whole entry, looked up): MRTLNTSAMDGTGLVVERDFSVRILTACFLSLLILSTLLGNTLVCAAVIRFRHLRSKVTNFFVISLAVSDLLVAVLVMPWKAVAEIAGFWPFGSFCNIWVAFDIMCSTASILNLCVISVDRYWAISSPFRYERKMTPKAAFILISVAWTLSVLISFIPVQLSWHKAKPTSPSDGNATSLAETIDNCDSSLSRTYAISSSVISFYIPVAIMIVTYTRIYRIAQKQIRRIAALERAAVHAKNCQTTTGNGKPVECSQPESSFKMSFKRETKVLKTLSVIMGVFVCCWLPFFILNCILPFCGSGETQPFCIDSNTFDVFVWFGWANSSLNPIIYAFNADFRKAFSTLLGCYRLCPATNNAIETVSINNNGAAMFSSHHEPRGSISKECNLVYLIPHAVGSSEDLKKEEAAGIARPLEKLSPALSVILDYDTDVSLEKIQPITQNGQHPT
# D1 agonist = Allosteric Agonists of the Human D1 Dopamine Receptor: qHTS; D(1A) dopamine receptor (Homo sapiens), P21728; 360,000 compounds, 1% hits; AID 504660, 2011; activation, % at 2 µM; HEK293 T-REx D1 cells, calcium flux, agonist mode; in the data active means activation above about 30%
#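 Tetracycline-induced HEK293 TREx D1 cells, force-coupled to calcium signalling, were dye-loaded with a no-wash calcium kit. Compound was pin-added after a 10 s baseline. Fluorescence was read kinetically at 1 cycle/s for 180 s, with calcium rises flagged as agonism.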
# ERG-DNA inh = qHTS for Small Molecule Inhibitors of the ERG Ets/DNA interaction. Transcriptional regulator ERG (Homo sapiens), P11308. fluorescence polarization, His-ERG Ets domain / labelled DNA. Potency, µM (highest dose often 76.9 µM), actives largely listed as inhibitors. 370,000 compounds, 0.028% hits; active means well fitted inhibition curve with a large enough effect in the polarisation, with a control signal flat; the % refers to the polarisation;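 further: polarization taken with two DNA probes labelled with fluorescein and Texas red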
#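 His-tagged ERG Ets domain (1 uM in the protein solution; 300mM KCl, 50mM Tris-HCl, 1mM EDTA, 1mM DTT, pH 7.5) received compound, then a probe mix of 5 nM fluorescein-DNA and 100nM Texas-615-DNA. Fluorescence polarization was read for both dyes.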
# D3 antag = qHTS of D3 Dopamine Receptor Antagonist: qHTS. D(3) dopamine receptor (Homo sapiens), P35462. AID 652054, 2013. max response, negative = inhibition, %. D3R cells, DiscoveRx beta-arrestin luminescence, antagonist mode; stronger effect = lower value. 360,000 compounds, 2.5% hits; in the data active means max response below about -50%
#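 Cells expressing the human receptor were seeded at 1500 cells/well, incubated overnight at 37 degrees C in 5% CO2, then exposed to library compounds with dopamine controls for 90 minutes at 37 degrees C before luminescent detection.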
# DRD3 agonist = qHTS of D3 Dopamine Receptor Agonist: qHTS | D(3) dopamine receptor (Homo sapiens), P35462 | max activation, % | 410,000 compounds, 0.58% hits | D3R DiscoveRx beta-arrestin cells, luminescence, 90 min; in the data active means max activation above about 30%
#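 Agonist-mode cell screen: cells plated at 1500/well and incubated overnight at 37 °C, then exposed to library compounds for 90 min at 37 °C. Detection reagent was added for 30–60 min at room temperature, and luminescence was read.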
# D1 antagonist = Antagonist of Human D 1 Dopamine Receptor: qHTS; D(1A) dopamine receptor (Homo sapiens), P21728; HEK293 TREx D1 cells, calcium flux, dopamine EC80; stronger effect = lower value; activity change, negative = inhibition, % at 10 µM; 360,000 compounds, 3.2% hits; in the data active means activity change below about -30%
#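 Tetracycline-induced HEK293 T-REx cells with force-coupled D1 receptor were loaded with a no-wash calcium dye. Compound was added after a 10 s baseline and read kinetically for 180 s; EC80 dopamine was then added and calcium flux followed another 180 s.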
# Numbers stand for hits; n = inactive; u = inconclusive; x = not tested or not shown.
SMILES,D1 PAM,D1 agonist,ERG-DNA inh,D3 antag,DRD3 agonist,D1 antagonist
CCCCC(c1nnnn1CCOC)N1CCN(Cc2ccccc2)CC1 (stereo not given),n,n,n,-80.4,n,n
CN(c1ccc(C(=O)Nc2ccc(CC#N)cc2)cc1)S(C)(=O)=O,n,n,n,n,n,-34
CCOc1ccc(NC(=O)Cc2c(O)c3ccccc3[nH]c2=O)cc1,n,n,n,-63.1,n,n
O=S1(=O)[C@H]2C[C@@H]3C=C[C@@]2(CN1Cc1ccc(Cl)cc1)O3,n,n,n,n,n,n
COc1ccc(NS(=O)(=O)c2csc(C(=O)Nc3ccccc3)c2)cc1,n,n,n,n,n,-42
CCCNC(=S)NC1CC2CCCC(C1)N2Cc1ccc(F)cc1 (stereo not given),n,n,n,-100.7,n,n
CC(C)n1nnnc1SCC(=O)N1CCOCC1,n,n,n,n,n,n
Cc1nccn1CC1CCc2c(c3ccccc3n2C)C1=O (stereo not given),n,n,n,n,n,n
O=C(c1ccc2c(c1)OCCO2)N1CCN(c2ccccn2)CC1,n,n,n,n,n,n
COc1ccc(NC(C)=O)cc1NC(=O)c1cccc(S(=O)(=O)N2CCc3ccccc32)c1,n,n,n,n,n,-32
Cc1ccccc1CN1C(=O)C(O)(CC(=O)c2ccccc2)c2cc(Cl)ccc21 (stereo not given),n,n,n,x,n,n
CSc1ncnc2c1ncn2CCCN1CCN(c2ncccn2)CC1,x,x,x,n,38,x
CCOc1cccc(CNC(=O)c2ccc(N3CCCC3)c(NC(=O)NCc3ccc(F)cc3)c2)c1,n,n,n,x,n,-34.5
COc1ccc(/C=C/C(=O)O)cc1S(=O)(=O)N1CCC(Cc2ccccc2)CC1,n,n,n,n,n,n
CCCN1C(=O)/C(=C/c2c(NCCCOC(C)C)nc3c(C)cccn3c2=O)SC1=S,n,44,n,n,n,n
Cc1cccc(C)c1C(O)c1ncc(-c2cccc(C(F)(F)F)c2)[nH]1 (stereo not given),x,x,x,-61,n,x
O=C1c2ccccc2C(=O)N1CCOc1ccccc1Br,n,n,u,n,n,n
COc1ccc(OCCOC(=O)c2ccc(F)c(S(=O)(=O)N3CCOCC3)c2)cc1,n,n,n,n,n,-64
Cc1ccc(OCC(O)CNCc2ccccc2)cc1C (stereo not given),n,n,n,u,n,n
CCCNC(=O)Nc1cc(C(=O)NCc2cccc(OCC)c2)ccc1N1CCCC1,n,n,n,x,n,n
CC(NC(=O)c1cccc(Cn2cc([N+](=O)[O-])cn2)c1)c1ccc(C(C)(C)C)cc1 (stereo not given),n,n,n,n,n,n
CCN(CC)CCN(Cc1cc2cc3c(cc2[nH]c1=O)OCCO3)C(=S)NC,n,n,n,n,n,-31.4
Cc1[nH]n(-c2ccccc2)c(=O)c1N=Nc1ccc2c(c1)OCO2,n,n,n,n,n,-35
C/C(CC(=O)Nc1ccc2c(c1)OCCO2)=N\NC(=O)c1ccc([N+](=O)[O-])cc1Cl,n,n,n,n,n,n
N#Cc1ccc(C(=O)OCC(=O)N2CCN(C(=O)c3ccco3)CC2)cc1,x,x,n,n,n,x
CC(=O)c1ccc(OCC(O)CN2CCN(c3ccc(F)cc3)CC2)cc1 (stereo not given),n,n,n,u,n,n
CC(C)Cn1c(N)c(-c2nc(C(C)C)c(C(=O)c3ccccc3F)s2)c(=O)n(C)c1=O,n,n,x,x,x,n
CCCc1cc(C(=O)NNC(=S)NCC)c2ccccc2n1,n,n,n,-56.2,n,n
CCOc1ccc(/C=N/OCC(=O)NC(c2ccccc2)c2ccccc2)cc1,n,33,n,n,n,n
COc1ccc(CC(=O)NCC2(N3CCCCC3)CCCCC2)cc1,n,n,n,n,n,n

# Source: PubChem BioAssay
